Screens from PubChem BioAssay.
Shown are actives, neighbours in structure and some others; about 4.6% of the full set was active somewhere.
TRHR ag: activates the human TRH receptor; TRHR cells, calcium flux fluo-8, FDSS agonist mode; activation, % at 2 µM; 360,000 compounds, 0.18% hits; AID 493084; also: 0% is about no effect
Target sequence (P34981 whole entry, looked up): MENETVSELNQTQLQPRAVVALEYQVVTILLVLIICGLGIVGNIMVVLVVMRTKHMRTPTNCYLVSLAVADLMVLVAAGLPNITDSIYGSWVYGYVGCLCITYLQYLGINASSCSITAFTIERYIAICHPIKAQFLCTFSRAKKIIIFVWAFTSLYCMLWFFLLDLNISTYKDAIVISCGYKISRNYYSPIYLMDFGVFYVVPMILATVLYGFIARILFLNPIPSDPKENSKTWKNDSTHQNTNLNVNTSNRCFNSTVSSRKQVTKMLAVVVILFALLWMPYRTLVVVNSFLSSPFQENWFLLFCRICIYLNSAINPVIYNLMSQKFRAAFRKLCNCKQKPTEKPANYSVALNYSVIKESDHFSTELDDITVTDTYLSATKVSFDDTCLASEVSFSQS
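Steps: seed TRHR cells overnight; add fluo-8 no-wash Ca dye, RT 30 min–1.5 h; record 10 s baseline; pin-transfer compounds; monitor fluorescence 1 cycle/s for the agonist window. Calcium increases flag candidate agonists.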
D1 ag: agonists of human D1 dopamine receptor; P21728; activation, % at 2 µM; AID 504660; HEK293 T-REx D1 cells, calcium flux, agonist mode; 360,000 compounds, 1% hits; also: 0% is about no effect
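Tetracycline-induced HEK293 TREx D1 cells, force-coupled to calcium signalling, were dye-loaded with a no-wash calcium kit. Compound was pin-added after a 10 s baseline. Fluorescence was read kinetically at 1 cycle/s for 180 s, with calcium rises flagged as agonism.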
TRHR PAM: allosterically enhances the human TRH receptor | TRHR cells, fluo-8 calcium fluorescence, EC20 TRH enhancement | enhancement, % at 2 µM | 360,000 compounds, 0.66% hits | AID 493056; in the data active = enhancement above about 30%; also: 0% is about no effect
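Enhancer read-out: after compound pinning and an initial kinetic agonist-mode read, an EC20 of TRH (10 nM final) was injected and fluo-8 calcium signal (Ex 480/Em 530) followed at 1 s/cycle for 100 cycles in TRHR-expressing cells.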
Epigenetic derep: regulators of epigenetic silencing causing reporter derepression in mouse cells; Potency, µM (titrated, usually from 53.9 µM), inactives show at the highest dose GFP activation, hits mostly activators; AID 1865; murine LDR cells, GFP reporter derepression, 30 h; 280,000 compounds, 0.2% hits; active = well fitted activation curve with a large enough effect; also: potency is read from the fitted curve at half-maximal effect; % of control where 0% means no effect; nearly all actives have a fitted effect of over 60% in size
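Readout is the number of GFP-expressing murine LDR cells, counted by cytometry following washing. Cells were treated with compound for 30 h at 37 C; the stably integrated CMV-GFP locus is normally silent.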
D1 potentiator: human D1 dopamine receptor positive modulation; P21728; HEK293 TREx D1 cells, calcium flux, dopamine EC20 potentiation; potentiation, % at 10 µM; 360,000 compounds, 0.036% hits; AID 504651; in the data active = potentiation above about 30%; also: 0% is about no effect
D1 antagonist: antagonists of human D1 dopamine receptor | P21728 | activity change, negative = inhibition, % at 10 µM | HEK293 TREx D1 cells, calcium flux, dopamine EC80; stronger effect = lower value | AID 504652 | 360,000 compounds, 3.2% hits; in the data active = activity change below about -30%; also: % is scaled to controls: 0 for no effect and ±100 for the full control effect
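Antagonism measured as reduced calcium response to an EC80 dopamine addition following 180 s compound pre-read; cells were inducible HEK293 Trex D1 plated overnight at 30 C, read kinetically at 1 cycle/sec.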
Numbers without * were called inactive; [ ] = another dose, or the depositor's remark. Rule as the data show it, unless noted: active = activation above about 30%; inactive = the rest.

`CC(=O)c1c(C)[nH]c(C(=O)OCC(=O)Nc2ccccc2Cl)c1C` gave TRHR ag 0, D1 ag 13, TRHR PAM -2, Epigenetic derep -1%, D1 potentiator -5 and D1 antagonist -7.
COc1ccc(S(=O)(=O)Nc2cccc(-c3ccc(N4CCOCC4)nn3)c2)cc1F was read as TRHR ag 0, D1 ag -1, TRHR PAM 1, Epigenetic derep 0%, D1 potentiator 2 and D1 antagonist -37*.
`Fc1ccc(-c2n[nH]c(=S)n2-c2ccc3c(c2)OCCO3)cc1` gave TRHR ag 0, D1 ag 2, TRHR PAM 4, Epigenetic derep 1%, D1 potentiator -2 and D1 antagonist 14.
For O=C(Cn1nc(-c2ccc(Cl)cc2)ccc1=O)N1CCN(c2ccccc2)CC1 the results were TRHR ag 1, D1 ag 0, TRHR PAM 32*, Epigenetic derep 0%, D1 potentiator 10 and D1 antagonist 5.
Screening O=C(N/N=C/c1sc(N2CCOCC2)nc1-c1ccccc1)c1ccccc1F returned TRHR ag -1, D1 ag 2, TRHR PAM -5, Epigenetic derep 0%, D1 potentiator 2 and D1 antagonist -6.
For Cc1c(Cl)ccc2sc(N3CCN(C(=O)C4CC4)CC3)nc12 the results were TRHR ag 0, D1 ag 8, TRHR PAM -2, Epigenetic derep 5% and D1 potentiator 0.
Screening O=C(Cn1cnc2ccccc2c1=O)N1CCN(c2ccccc2)CC1 returned TRHR ag 0, D1 ag 1, TRHR PAM 2, Epigenetic derep -1%, D1 potentiator -7 and D1 antagonist -36*.
`NCC(O)(c1ccc(Cl)cc1)c1ccc(Cl)cc1` gave TRHR ag 18, D1 ag 51*, TRHR PAM 24, Epigenetic derep -1%[10.1 µM], D1 potentiator -9 and D1 antagonist -4.
For c1cc2c3c(c1)c1c(n3CCNC2)CCCC1 the results were Epigenetic derep -4%.
`Cc1ccc(NC(=O)CCn2c(=O)c3cccn3c3ccccc32)c(Cl)c1` gave TRHR ag 0, D1 ag 16, TRHR PAM -1, Epigenetic derep 2%, D1 potentiator -4 and D1 antagonist -11.
`Cc1nc2cc(-c3ccccc3)nn2c(C)c1CCC(=O)NCc1cccc(Cl)c1` gave TRHR ag 1, D1 ag 3, TRHR PAM 16, Epigenetic derep 1%, D1 potentiator -5 and D1 antagonist -28.
`Cn1ncc(Cl)c1C(=O)Nc1ccc2c(c1)CCC2` gave TRHR ag 0, D1 ag 2, TRHR PAM 3, D1 potentiator 3 and D1 antagonist -5.
`CCCCC(CC)Cn1c(Oc2ccccc2)nc2c1c(=O)n(C)c(=O)n2C` (centres undefined) gave TRHR ag 1, D1 ag 4, TRHR PAM 0, Epigenetic derep -1%, D1 potentiator 8 and D1 antagonist 14.
For CCOC(=O)c1cnc(-n2nc(C)cc2C)nc1NC1CCCC1 the results were TRHR ag -1, D1 ag 48*, TRHR PAM 6, Epigenetic derep inconclusive, D1 potentiator -2 and D1 antagonist 5.
Screening O=C(CCc1ccccc1)Nc1ccc(F)c([N+](=O)[O-])c1 returned TRHR ag -1, D1 ag 10, TRHR PAM -4, Epigenetic derep -5%, D1 potentiator -3 and D1 antagonist -18.
Cc1c(C(=O)Nc2cccc(F)c2)sc2nc(-c3cc4ccccc4oc3=O)[nH]c(=O)c12 was read as TRHR ag 0, D1 ag -1, TRHR PAM 4, Epigenetic derep 0%, D1 potentiator 4 and D1 antagonist -36*.
COCC1CCN(Cc2cn(Cc3ccccc3)nc2-c2cc3ccccc3o2)CC1 was read as TRHR ag -2, D1 ag 39*, TRHR PAM 4, Epigenetic derep -1%, D1 potentiator -2 and D1 antagonist -1.
Screening Cc1ccccc1CNC(=O)C(=O)NCC(c1cccs1)S(=O)(=O)c1ccc(Cl)cc1 (centres undefined) returned TRHR ag 0, D1 ag 7, TRHR PAM -3, Epigenetic derep 1% and D1 potentiator 1.
Screening Cc1cccc(OC(=O)CSc2nnc(-c3cccs3)o2)c1C returned TRHR ag 0, D1 ag -1, TRHR PAM 0, Epigenetic derep -1%, D1 potentiator 0 and D1 antagonist 5.
Screening O=C(Cn1cncn1)N/N=C/c1ccccc1Cl returned TRHR ag 1, D1 ag 0, TRHR PAM 32*, Epigenetic derep 4%, D1 potentiator -8 and D1 antagonist -11.
Cc1c(-c2nc(-c3ccc4c(c3)[nH]c(=O)n4C)no2)cccc1[N+](=O)[O-] was read as TRHR ag 0, D1 ag 1, TRHR PAM 1, Epigenetic derep 0%, D1 potentiator -5 and D1 antagonist 2.
Cn1c(=O)cc(OCCCC(=O)Nc2ccc(F)cc2)c2ccccc21 was read as TRHR ag -1, D1 ag 0, TRHR PAM -6, Epigenetic derep 0%, D1 potentiator -5 and D1 antagonist -6.
For C/C(=N/O)c1ccccn1 the results were TRHR ag 1, D1 ag 1, TRHR PAM -4, Epigenetic derep 7%, D1 potentiator -2 and D1 antagonist -1.
`COC(=O)CCc1nc2c(C#N)c(-c3ccc(Cl)cc3)ccn2n1` gave TRHR ag 0, D1 ag 0, TRHR PAM 2, Epigenetic derep -1%, D1 potentiator -2 and D1 antagonist -5.
For CCCNC(=O)c1c(NC(=O)c2ccccc2F)sc2c1CCCCC2 the results were TRHR ag 0, D1 ag 0, TRHR PAM 35*, Epigenetic derep 5%, D1 potentiator 2 and D1 antagonist 18.
COc1ccc(NC(=O)c2ccc(CN3CCc4ccccc4C3)cc2)c(OC)c1 was read as TRHR ag -1, D1 ag 1, TRHR PAM -1, D1 potentiator -20 and D1 antagonist -35*.
Screening CCCCOc1ccc(C(=O)NNC(=O)C2C3CCC(C3)C2C(=O)O)cc1 (centres undefined) returned TRHR ag 0, D1 ag 1, TRHR PAM 0, D1 potentiator 4 and D1 antagonist 3.
